# Screening data as filed in PubChem BioAssay.
# POLH inh – DNA polymerase eta (human) inhibition | Q9Y253 | recombinant Pol eta, fluorescent DNA replication assay | Potency, µM (doses to about 114 µM), for inactives: at the top dose activity change, negative = inhibition, most hits filed as inhibitors | hit rate 1.2% among 390,000; also: % is scaled to controls: 0 for no effect and ±100 for the full control effect
#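 Pol eta (10 nM) was preincubated with compounds for 15 min at room temperature, after which fluorescent replication substrate (50 nM final) was added to start the reaction. Fluorescence was read kinetically at 0 and 10 min.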
# Pol beta inh – DNA polymerase beta (human) inhibition; P06746; Pol beta primer extension/strand displacement, fluorescence kinetic; Potency, µM (series often up to 114 µM), for the others: at the top dose activity change, negative = inhibition, usual class: inhibitors; hit rate 1.3% among 340,000; AID 485314; also: % is scaled to controls: 0 for no effect and ±100 for the full control effect
#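 Curves were derived by four-parameter Hill fits of normalized qHTS data. The kinetic fluorescent primer-extension read was taken at 0 and 10 min after 50 nM substrate, following a 15 min room-temperature preincubation of 10 nM enzyme with compounds.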
# KAT2A inh – GCN5L2 (KAT2A) acetyltransferase inhibition; Potency, µM (top dose mostly 58.9 µM), for the others: at the highest dose activity change, negative = inhibition, actives largely listed as inhibitors; Q92830; GCN5L2 HAT assay, ThioGlo1 CoA-SH fluorescence; hit rate 0.21% among 390,000; also: % is scaled to controls: 0 for no effect and ±100 for the full control effect
# Target sequence (Q92830 whole entry, looked up): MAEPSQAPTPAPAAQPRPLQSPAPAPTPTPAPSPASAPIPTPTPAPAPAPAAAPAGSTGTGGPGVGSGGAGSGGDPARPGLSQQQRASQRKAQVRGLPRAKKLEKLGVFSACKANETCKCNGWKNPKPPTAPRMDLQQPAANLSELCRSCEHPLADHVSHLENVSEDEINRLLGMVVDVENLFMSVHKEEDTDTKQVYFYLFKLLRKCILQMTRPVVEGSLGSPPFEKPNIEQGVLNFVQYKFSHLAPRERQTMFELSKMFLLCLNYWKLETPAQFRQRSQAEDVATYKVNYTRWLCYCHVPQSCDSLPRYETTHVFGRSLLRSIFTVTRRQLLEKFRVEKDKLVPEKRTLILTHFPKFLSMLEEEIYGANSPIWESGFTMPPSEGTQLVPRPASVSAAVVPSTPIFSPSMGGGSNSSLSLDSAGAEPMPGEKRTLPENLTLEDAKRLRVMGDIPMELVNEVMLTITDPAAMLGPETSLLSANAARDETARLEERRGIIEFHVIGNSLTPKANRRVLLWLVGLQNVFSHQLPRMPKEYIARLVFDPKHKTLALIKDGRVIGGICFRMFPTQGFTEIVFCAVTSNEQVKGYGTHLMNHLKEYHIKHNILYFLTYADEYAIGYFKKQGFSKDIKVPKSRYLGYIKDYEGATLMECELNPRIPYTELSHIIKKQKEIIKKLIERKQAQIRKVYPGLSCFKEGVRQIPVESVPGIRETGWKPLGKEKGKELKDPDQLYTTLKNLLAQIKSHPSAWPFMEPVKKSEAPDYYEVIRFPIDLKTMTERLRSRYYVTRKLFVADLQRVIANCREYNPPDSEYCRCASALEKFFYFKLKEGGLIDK
#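 GCN5L2 (20nM final) in 50mM HEPES, 0.1mM EDTA pH 7.5, 0.01% Tween-20 was preincubated 15 min at room temperature with compound, then given ThioGlo1 (50uM), H3(1-25) peptide (75uM) and acetyl-CoA (70uM); CoA-thiol fluorescence (Ex340/Em540) was read at 0 and 20 min.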
# Pol kappa inh – blocks human DNA polymerase kappa activity; Potency, µM (series often up to 107 µM), inactives show at the top dose activity, negative = inhibition, usual class: inhibitors; hit rate 0.53% among 400,000; Q9UBT6; purified Pol kappa, fluorescent DNA synthesis assay, 10 min; also: % is scaled to controls: 0 for no effect and ±100 for the full control effect
#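 Readout: fluorescence, taken kinetically at 0 and 10 min. Conditions: 10 nM Pol kappa, 15 min RT compound preincubation, 50 nM substrate final. Controls: enzyme-free buffer wells.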
# GLS inhibitor – inhibitors of human glutaminase (GLS); hit rate 0.21% among 410,000; GLS enzymatic activity, qHTS titration; Potency, µM (top dose mostly 45.5 µM), inactives show at the top dose activity change, negative = inhibition, hits mostly inhibitors; O94925; also: % is scaled to controls: 0 for no effect and ±100 for the full control effect
#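 Two-point fluorescence kinetic (t0, 30 min RT) for hKGA; glutamate detected via glutamate oxidase–HRP–Amplex Red. Substrate: 1 mM L-glutamine solution; buffer 45 mM KH2PO4, pH 8.2.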
# Pol iota inh – blocks human DNA polymerase iota activity | Q9UNA4 | Pol iota fluorescent replication assay, 10 min | Potency, µM (top dose mostly 115 µM), for inactives: at the highest dose activity, negative = inhibition, hits mostly inhibitors | hit rate 1% among 390,000 | AID 588590
#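 Fluorescent replication assay read twice, at 0 min and 10 min after adding 50 nM (final) substrate. Enzyme (10 nM) and compounds were first incubated 15 min at room temperature; enzyme-free buffer wells were negative controls.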
# An asterisk follows results filed as active; ? = inconclusive; nt = no result shown; ! = a repeat was not active; [ ] = dose if it differs, or a comment. This is a sample that favours compounds with a hit; in the whole collection about 2.4% have one here. Calls follow the shape of the dose curve; as a rule, active = well fitted inhibition curve with a large enough effect; inconclusive = small, poorly fitted or top-dose-only effect, or another doubt; inactive = no such curve, though single readings can be large or run the other way. Potency is read from the fitted curve at half-maximal effect.
SMILES,POLH inh,Pol beta inh,KAT2A inh,Pol kappa inh,GLS inhibitor,Pol iota inh
O=C(Cn1cc(SCc2c(F)cccc2Cl)c2ccccc21)N1CCCC1,-11%,13%,-2%,-11%,-9%,9%
O=C(N/N=C/C=C\c1ccco1)c1cccs1,?,22µM*,?,?,-11%,25µM*
CCC(C)NC(=O)c1c2c(nc3ccccc13)C(=O)N(C1CCCCC1)C2 (stereo not given),-14%,-1%,-13%,0%,4%,12%
COc1ccc(CCNC(=O)CCCCn2c(=O)c3ccccc3n(Cc3cc(C)ccc3C)c2=O)cc1OC,-4%,6%,-4%,-5%,5%,79µM*
Cc1cc(C)c(NC(=O)C(=O)NCC(c2cccnc2)N2CCN(c3ccccc3F)CC2)c(C)c1 (stereo not given),5%,-20%,-4%,-4%,0%,9%
N#Cc1c(SCC(=O)Nc2ccccc2C(F)(F)F)sc2c(O)cc(=O)[nH]c12,?,-16%,-27%,?,5%,32µM*
Cc1ccc(NS(=O)(=O)c2ccc3c(c2)CC(=O)N3)c(C)c1,-14%,-11%,25µM*,-7%,17%,-29%
O=C(Cn1cnc2sc(-c3ccccc3)cc2c1=O)NCc1ccccc1,-10%,?,-30%,-7%,3%,?
CCCOc1ccc2[nH]c(C(=O)N/N=C/c3cc(OC)c(OC)c(OC)c3)cc2c1,-12%,?,-4%,-19%,-1%,-1%
COCc1nn2cc(-c3ccc(C)cc3)nc2s1,-6%,-19%,-7%,-9%,-4%,-7%
CC(=O)N(/N=C1\Sc2ccccc2C1=O)c1ccccc1C,20µM*,0%,-12%,1%,7%,7%
c1csc(-c2nc(N3CCN(Cc4ccc5c(c4)OCCO5)CC3)c3ccccc3n2)c1,nt,nt,nt,0%,nt,15%
Cc1ccc(CC(=O)c2ccc(Cl)cc2)cc1,-28%,31%,1%,-7%,-3%,7%
Cc1ccc(S(=O)(=O)n2ccc3c(OCCOCCNCc4ccc(F)cc4)cccc32)cc1,-22%,0%,-6%,-4%,-12%,128%
O=C(NCc1ccco1)c1nc2c(nnn2Cc2ccccc2Cl)c(=O)[nH]1,-9%,3%,-5%,-2%,-12%,0%
CN1CCc2c(sc3c2C(=O)NC(c2ccc(C(C)(C)C)cc2)N3)C1 (stereo not given),-17%,-12%,-5%,-12%,16µM*,68%
CC(C)(C)NC(=O)COC(=O)c1c2c(nc3ccccc13)CCC2,50µM*,45µM*,-17%,-43%,5%,?
COc1cccc(C(=O)Nc2cccc(NC(=O)c3ccc(Cl)cc3Cl)c2)c1,-24%,-25%,-20%,-8%,-5%,15%
NC(=O)COC(=O)c1c2c(nc3ccccc13)CCC2,35µM*,?,-25%,?,?,?
O=C(Cn1c(O)c(/C=C2\C=Nc3ccc(Br)cc32)sc1=O)N1CCCC1,-16%,-3%,0%,-16%,7%,?
O=C(N/N=C/c1ccccn1)c1cc(-c2ccc(Cl)s2)[nH]n1,-11%,35µM*,-1%,-7%,-17%,27%
CC(=O)NC(Cc1ccc([N+](=O)[O-])cc1)C(=O)NCC(N)C(=O)c1ccccc1 (stereo not given),nt,nt,nt,-8%,nt,-10%
Cc1sc(NC(=O)Cc2ccc3c(c2)OCO3)nc1-c1ccc2c(c1)CCN2C(=O)c1cccc(F)c1,0%,3%,2%,-3%,2%,19%
COc1cccc(NC(=O)Nc2cc(-c3cn4cccnc4n3)ccc2C)c1,-28%,7.9µM*,-24%,-4%,-9%,7%
NN1C(=O)c2cccc3c(C(=O)O)ccc(c23)C1=O,?,11%,-8%,-3%,6%,-15%
SMILES,POLH inh,Pol beta inh,KAT2A inh,Pol kappa inh,GLS inhibitor,Pol iota inh
Cc1ccccc1CSc1nnc(NC(=O)Cc2cccs2)s1,?,22µM*,-3%,-25%,6%,101%
c1ccc2[nH]c(NCCCc3cnc[nH]3)nc2c1,nt,nt,54%,6%[60.1 µM],nt,nt
O=C(O)Cc1cccc(OCCCN(Cc2cccc(C(F)(F)F)c2Cl)CC(c2ccccc2)c2ccccc2)c1,nt,nt,11µM*,?,nt,nt
COc1ccc(N2CCN(c3oc(-c4ccccc4C)nc3S(=O)(=O)c3ccccc3)CC2)cc1,-12%,15%,-2%,7%,-5%,9%
CC(C)(C)N1C(=O)Cc2c1nc(N)c1c(N)nc(N3CCCCC3CO)c(C#N)c21 (stereo not given),?,0%,14%,-10%,-8%,20µM*
O=C(Cc1ccc(Cl)cc1)c1ccc(O)cc1,1%,2%,-5%,-18%,-1%,50µM*
CCOC(=O)C1Nc2ccccc2C2c3ccccc3CC12 (stereo not given),-1%,nt,nt,-12%,14µM*,-9%
COc1cc(/C=C/c2nc3ccccc3s2)cc(OC)c1O,?,22µM*,-1%,-17%,-5%,152%
CCOc1ccc(CC(=O)NCc2ccc3c(c2)CCN3C(=O)c2ccccc2)cc1OCC,-23%,11%,0%,-9%[60.1 µM],-2%,43%
CCNc1ccc(Br)cc(C(=O)/C=C/c2c(Cl)cccc2Cl)c1=O,18µM*,8.9µM*,?,?,8%,4.5µM*
COc1ccc2nc(N(Cc3cccnc3)C(=O)c3ccco3)sc2c1,-10%,4%,-1%,-18%[60.1 µM],-1%,23%
Cc1nnc(N/N=C/c2ccco2)n1N,-15%,30%,0%,-7%,?,10µM*
CC1CCN(S(=O)(=O)c2ccc3c(ccc(=O)n3CC(=O)NCc3ccccc3)c2)CC1,-23%,7%,-3%,-1%[60.1 µM],-8%,34%
O=C1SC(Nc2ccccc2)C(=O)N1c1ccccc1 (stereo not given),nt,nt,nt,-23%,nt,12%
O=C(COc1ccc(Cl)cc1)OCc1cc(=O)n2nc(-c3cccs3)sc2n1,?,25µM*,0%,-22%,-8%,?
CCN(CC)c1ccc2cc(-c3nnc(-c4cccc(Cl)c4)o3)c(=O)oc2c1,-18%,31%,-3%,?,-1%,89µM*
COc1ccc(-n2c(-c3ccc(C)cc3)cc3c2CC(C)(C)CC3=O)c(OC)c1,-14%,53%,-9%,-3%,-1%,3%
O=C(OCCN1CCOCC1)c1cccnc1,-3%,16%,1.1µM*!,-10%,-2%,-3%
NC(=S)N/N=C/c1ccc(-c2ccccc2)o1,-16%,-2%,-8%,0%,14%,33%
Cc1ccc(NC(=O)NNC(=O)c2cc3ccccc3cc2O)c(C)c1,-9%,?,-18%,?,10%,71µM*
CNC1C(O)C(OC2C(NC(=O)C(O)CN)CC(N)C(OC3OC(CN)C(O)C(O)C3O)C2O)OCC1(C)O (stereo not given),nt,nt,-15%,0%[60.1 µM],-6%,nt
